In the supplement of paper PMC11417369:
± gives the standard deviation of the averaged measurements. In all, about 25,000 sequences were measured (“ln(normalized median fluorescence intensity)”: median about 8.6, highest 2% from about 10 on). This is one part of a sample in which the highest values are shown more often than they occur.

What follows are sequences tested on PfAP2-EXP AP2 domain (GST-tagged) (assay: gcPBM binding intensity (ln(normalized median fluorescence intensity)); higher = stronger DNA binding).
Outline: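 Binding intensity is the highest Masliner-normalised natural-log median intensity over replicate spots in either probe orientation. To obtain it, GST-tagged P. falciparum DNA-binding domains made in E. coli were incubated for 1 h on an Agilent 4 × 180k array of primer-extended double-stranded 36-bp intergenic genomic probes plus negative controls. Detection used Alexa488 anti-GST antibody with scanning at 488 nm.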

Sequence | gcPBM binding intensity (ln)
ATAAAAAAAAAAAAAAAATATATATATATATATATA [XGTACX_negctrl_site424] | 10.2 ± 0.32
TTATGGTTATACATATGTACATATATATATATATAT [XGTACX_site1494] | 10.3 ± 0.2
GACATATTCCCCCCCACACACACACCCACATACATA [CACACA_site2302] | 10.8 ± 0.11
TATACATATTATATATGTACACATATTATATGTATA [XGTACX_site5851] | 8.27 ± 0.15
AATATATTTTAATACACACACACATATATATATATA [CACACA_site5969] | 10.3 ± 0.34
AAAAAAATAATATAAATAATGAAAAGATATAAATAA [GTGCAC_negctrl_site432] | 8.54 ± 0.35
ATAGGTAATAATAATACACACGGTGAAATATAGATG [CACACA_site9336] | 8.88 ± 0.47
TATATATATATATACACATGCAAAAATTTTTAATTT [TGCATGCA_site82] | 10.2 ± 0.35
AAGTATAACCTTTATAATAATGACATGACCGATTTT [CACACA_negctrl_site395] | 8.26 ± 0.34
GATTTATATTTTAAAAGTACAAGTTAAAATAAAAGT [XGTACX_site7059] | 8.74 ± 0.33
TATATATACATATACACACATACGTACATACATATA [CACACA_site3585] | 8.75 ± 0.31
TATACCTATAGACACACACACATAAATAGATATATA [CACACA_site6748] | 8.83 ± 0.51
AATATTTTACAATACACATGCAAATAATATTCTAAA [TGCATGCA_site618] | 8.63 ± 0.39
GGTTGTATAAGTTTTTGTACATATATATATATATAT [XGTACX_site7487] | 10.2 ± 0.49
CATAGATACATACACGCACACACATATATATATATA [CACACA_site13] | 9.97 ± 0.36
TTTTTTTTTCTTTCTTTCTTTTGTAAAAACCTCAAA [CACACA_negctrl_site723] | 8.46 ± 0.37
TTATAAAAAAAAAAAAAAAATATATATATATATATA [XGTACX_negctrl_site592] | 10.3 ± 0.13
TAAAAATTAAAGTGTACACATATATATATATATATA [CACACA_site4781] | 10.2 ± 0.38
AGAGAAGAAAACAAAACACACACATATATCTTAATA [CACACA_site8699] | 8.63 ± 0.71
TTTTTTTATTATTCTTATATAAAAATTTTTTTTAAT [CACACA_negctrl_site159] | 8.27 ± 0.45
ATTATTTTAATAAAACGTACAAAATATAAATCAAAA [XGTACX_site3770] | 8.73 ± 0.45
TATGTGAAATAAGGATGTACAATTTTGATTTCCCCA [XGTACX_site8389] | 8.86 ± 0.52
AATACGAAGGATAAGAGTACTAATTAAATAAATGAA [XGTACX_site523] | 8.96 ± 0.28

Sequence | gcPBM binding intensity (ln)
CTATTATAATATTTTACACACCATGTAAGATATATA [CACACA_site7492] | 8.46 ± 0.35
CTTAAATCTACTATTTGTACATATTTTATTATTAAA [XGTACX_site6151] | 8.58 ± 0.37
ATATTAATTCGTTTTGTACACACATAATGAATAATT [CACACA_site8701] | 8.43 ± 0.24
AGTATATTAATATAATGTACAAACGTTTATTTTGTA [XGTACX_site5980] | 8.59 ± 0.42
AAAATACAATTTCTAGCACACAAAATATTATTATAA [CACACA_site9056] | 8.34 ± 0.37
AGATATATTTTTTAAATTTAAAAATTATAAAATTTA [CACACA_negctrl_site533] | 8.07 ± 0.42
CATGTGCATATTAAATGTACATATATACATATATAC [XGTACX_site857] | 8.835 ± 0.064
TTTTTTTTTTTTTTTTGTACATATTTTAATTTGTTT [XGTACX_site6297] | 8.05 ± 0.4
CACCCACTAATAAACACACACATATATATATATATA [CACACA_site389] | 10.2 ± 0.35
ACCATACATACATACACACACACACGCATATTTATA [CACACA_site7386] | 9.05 ± 0.6
ATTTTTTTGTTAATTTGTACATAAAATTTTATTTTA [XGTACX_site7007] | 8.72 ± 0.42
ATACAACATATATATACACACATATAATAATAATAA [CACACA_site3367] | 8.62 ± 0.42
GTAATATATACAAAATGTACAAAACAATAACATGAT [XGTACX_site8575] | 8.8 ± 0.39
CACAAAAAGAAACACACACACATATATATATATATA [CACACA_site999] | 10.2 ± 0.22
TTATTAAATGAAAAATGTACATATAAATGATTATAT [XGTACX_site2788] | 8.51 ± 0.25
TTTAAATAAAATATTACACACTTAGAAAAATATATA [CACACA_site3663] | 8.38 ± 0.28
TCATACATGTATATGTGTACATATAATGTATATTCC [XGTACX_site6082] | 8.3 ± 0.3
AAAAAAAAAAAAGAAACACACATATATATATATATA [CACACA_site140] | 10.1 ± 0.6
ATCTCTTATATATTCACACACATATATATAATTATA [CACACA_site1502] | 8.85 ± 0.42
TAGATACATAAACACACACACACATACATATATACA [CACACA_site9139] | 8.68 ± 0.6
TTTCTTTTTATATTCACACATAAATATATATATATA [CACACA_site6053] | 9.81 ± 0.28
AGAAACCTTGTTAGTTAGCATATATATATATATATA [CACACA_negctrl_site372] | 10.2 ± 0.49
ACTAATTACTATAAAACACACATATATTTATTTATA [CACACA_site7263] | 8.51 ± 0.34

Sequence | gcPBM binding intensity (ln)
GCATATATTATATATTTATTTATTTTTTTTTTTTAA [GTGCAC_negctrl_site193] | 8.32 ± 0.46
ATATATATATATATAACACACGCAAAAAAATTAAAT [CACACA_site8395] | 10.2 ± 0.26
TCAATAAATATACATACATGCATACATACATACATA [TGCATGCA_site197] | 8.72 ± 0.47
TATTATTTTTCATATGCATGCAAAAATAAAAAAATA [TGCATGCA_site350] | 9.63 ± 0.35
AGAATTATATACACAAGTACATAATGACATATATAT [XGTACX_site5617] | 8.42 ± 0.35
ATATATATATATAACACACGCAAAAAAATTAAATAA [CACACA_site1400] | 9.96 ± 0.11
ATATAATATATATATTGTACATATATTTATAAGCAT [XGTACX_site3726] | 8.38 ± 0.19
TATGTGCCAAAACACACACACATATATATATATATA [CACACA_site469] | 10.2 ± 0.11
ATAATATATGAAAGTGGTACACAAAGGAAAATAAAA [XGTACX_site333] | 9.14 ± 0.57
ATATATATATATATATGTACACATATACGCTTTTTC [XGTACX_site3838] | 10.3 ± 0.28
GACACCTGCATGAAAGTGCAAAATAGAAAAGGAACA [GTGCAC_site9593] | 9.22 ± 0.38
TTATCATTTTAAATCACACACATATATATATATATA [CACACA_site2849] | 10.1 ± 0.49
ATAATAAAAATATATACATGCATTATTATATATATA [TGCATGCA_site799] | 8.97 ± 0.16
ATATTTATAACTTGGTGTACTTTGAAAAAAAAAAAA [XGTACX_site5194] | 8.38 ± 0.26
AAAAAATGGCTAGTTTGTACACAAAAGTTATTGCAT [XGTACX_site5381] | 8.43 ± 0.33
TTGTTCTTTCAAATTATACACACCAAAAAAAAAAAA [CACACA_site3070] | 8.53 ± 0.4
TGAACTTACTTGGACATACACACATATATATATATA [CACACA_site2977] | 10.2 ± 0.27
TAAGAAAAATATATATGTACACATATATATATATAT [XGTACX_site8542] | 9.97 ± 0.57
ATGTGTATATATTATTGTACATATATATATATATAT [XGTACX_site4627] | 10.3 ± 0.2
ATAGAAATAAAATAAAATAAAAAAAAAATAATGAAA [CACACA_negctrl_site1565] | 8.64 ± 0.43
AAAAAAATGAAACACACACACACATATATATATATA [CACACA_site1043] | 10.1 ± 0.26
ATCCATCTTTTAATTTGTACTTATTCTTTTTTCTTT [XGTACX_site5299] | 9 ± 0.67
ATATATATATATATATGTACATAAATATTTTAAAAT [XGTACX_site4980] | 10.3 ± 0.4

Sequence | gcPBM binding intensity (ln)
AATAAATGGAATGTCACACATATATATATATATATA [CACACA_site4869] | 10.2 ± 0.37
TTTTTAAAAATAACAGAAAAGAATTACAGATTTTTT [XGTACX_negctrl_site472] | 8.34 ± 0.41
ATTTATATATATATAGGTACACATATTTATATATAA [XGTACX_site8487] | 8.23 ± 0.2
TATAAAAATAAAAAAAGTACACATAAAAATATATAT [XGTACX_site5189] | 8.77 ± 0.33
TTCTAATATTTTTGCACACTAAACAATAAATTTCCT [CACACA_site3944] | 8.885 ± 0.078
AAATATTACCATGTGAAAATTTTACTGCAACATGAA [TGCATGCA_negctrl_site609] | 8.71 ± 0.38
TAGAAAAAAATAGATGCATGCAATGAATGAATAATA [TGCATGCA_site14] | 10.3 ± 0.17
AAAAATAAAGGGTGTGCACACAAAAATATATATATA [CACACA_site1727] | 9.805 ± 0.078
AAAAAAAAAAAAAAAAAAAAAAAAATATATATATAT [CACACA_negctrl_site436] | 10 ± 0.31
AAAATAATATTTAATACACACATAATTATAATATAA [CACACA_site782] | 8.48 ± 0.32
TCCTTGCATTTTAAAACACACAAAAATTAATTGTTA [CACACA_site7152] | 8.55 ± 0.32
ATATAAAAAGTGTATCGTACATTTACTTATTTTATA [XGTACX_site6249] | 8.46 ± 0.3
TGTTGTAAATATGTTTGTACATAAATATATTATTTA [XGTACX_site5442] | 8.38 ± 0.35
AAAATAATAATAGGCACACATATATATATATATATA [CACACA_site2058] | 10.1 ± 0.33
TATAAGCAAAAACACACACACATATATATATATATA [CACACA_site3804] | 10.3 ± 0.28
ATAATAATATTTCTATGTACTTATTTTATGTATTAG [XGTACX_site1747] | 8.51 ± 0.4
AGTTCAGAATTGAATAGTACATAAATATAACAAAAT [XGTACX_site650] | 8.88 ± 0.36
TATTTTTCCATTGGGGGTACATGTGTTATATTTATT [XGTACX_site5914] | 10.4 ± 0.76
AATATTTTAAATATTGCATGCAATGAAAAATGTAAA [TGCATGCA_site139] | 10.2 ± 0.31
GGAAAAAATATATGCACACCCCCCAAAAAAAAAAAA [CACACA_site2222] | 10.95 ± 0.099
AAAAAAAAAAAAATTGCATGTAAATGAAATAATAAA [TGCATGCA_site116] | 8.89 ± 0.2
TATGATTTTTATATATGTACGTATGGTGTTTTACAA [XGTACX_site6100] | 8.8 ± 0.42
